Sampled rows, rich in hits. Any-hit rate of the full collection: about 4.6%.
ALOX15 inhib – 15-hLO (ALOX15) enzyme inhibition; purified 15hLO-1, xylenol orange hydroperoxide absorbance; P16050; Potency, µM (highest dose often 57.1 µM), hits mostly inhibitors; 74,000 tested, 1.4% active; AID 887; note: nearly all actives have a fitted effect of over 55% in size
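Purified human 15hLO-1 (40 nM) in 25 mM Hepes pH 7.5, 0.01% Triton X-100, preincubated 15 min RT with compound, then 50 uM arachidonic acid for 6 min. Hydroperoxide read by ferrous/xylenol orange, 30 min; 573/405 nm absorbance ratio gave progress.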
Hsp90 Hop PPI – changes Hsp90-Hop TPR2A binding signal, up or down. Potency, µM (doses to about 57 µM). AlphaScreen TPR2A-His6 binding biotin-Hsp90 C-terminal peptide. 71,000 tested, 0.44% active; active = well fitted curve in either direction with a large enough effect; inconclusive = small, poorly fitted or top-dose-only effect, or another doubt
Tau fil binding – binders of human tau filaments. P10636. Potency, µM (highest dose often 57.1 µM). recombinant tau filaments, thioflavin S fluorescence, 15 h; filaments grown with octadecylsulfate alongside compound. 71,000 tested, 2% active;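 note: actives lower thioflavin S fluorescence by blocking filaments or displacing dye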
Target sequence (P10636 whole entry, looked up): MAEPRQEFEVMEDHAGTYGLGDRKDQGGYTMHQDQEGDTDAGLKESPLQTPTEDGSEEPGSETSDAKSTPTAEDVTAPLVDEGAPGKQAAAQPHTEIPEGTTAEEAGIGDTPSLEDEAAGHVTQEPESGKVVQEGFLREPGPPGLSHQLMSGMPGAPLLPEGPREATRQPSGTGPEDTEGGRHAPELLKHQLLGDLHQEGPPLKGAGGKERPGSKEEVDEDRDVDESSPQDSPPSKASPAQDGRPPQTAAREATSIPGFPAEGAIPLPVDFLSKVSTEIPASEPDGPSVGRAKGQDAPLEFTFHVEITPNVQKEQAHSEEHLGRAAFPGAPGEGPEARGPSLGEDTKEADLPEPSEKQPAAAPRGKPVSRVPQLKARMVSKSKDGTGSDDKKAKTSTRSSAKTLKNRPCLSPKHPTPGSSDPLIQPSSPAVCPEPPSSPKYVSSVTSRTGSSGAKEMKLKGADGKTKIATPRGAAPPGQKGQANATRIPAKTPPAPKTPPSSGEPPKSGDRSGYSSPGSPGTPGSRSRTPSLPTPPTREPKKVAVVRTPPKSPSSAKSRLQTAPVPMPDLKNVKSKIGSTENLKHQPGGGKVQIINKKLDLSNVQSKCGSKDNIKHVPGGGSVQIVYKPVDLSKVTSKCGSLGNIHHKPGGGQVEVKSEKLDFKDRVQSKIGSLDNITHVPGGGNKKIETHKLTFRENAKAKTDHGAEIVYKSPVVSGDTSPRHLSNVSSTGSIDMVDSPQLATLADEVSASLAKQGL
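Read-out: ThS fluorescence, 450 nm excitation/510 nm emission; lower signal marks blocked filament formation or displaced dye. Tau at 1 uM with 30 uM ODS, 10 uM ThS, 5 mM DTT, 100 mM NaCl, 10 mM HEPES pH 7.4; 15 h, 37 C.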
USP2a inh – USP2a (human) protease inhibition | O75604 | USP2a enzymatic assay, qHTS inhibition | Potency, µM (titrated, usually from 38.3 µM), actives largely listed as inhibitors | 60,000 tested, 0.1% active | AID 927; note: nearly all actives have a fitted effect of over 60% in size
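20 nM USP2 core + cpd, 30 min RT; add 20 nM Ub-PLA2/20 uM NBD C6-HPC; read Ex460/Em535 at 0 h and 2.5 h. Normalized to NEM; qHTS curve fit/classification.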
Bst PK mod – alters activity of Bacillus stearothermophilus pyruvate kinase. Potency, µM. AID 361. purified pyruvate kinase, luminescence ATP production; ribose 5-phosphate activator present at AC10. 51,000 tested, 1.2% active; in the data active = potency below about 11 µM; inconclusive = mostly about 12 µM to 25 µM;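 the screen sought inhibitors and activators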
GBA mod – human lysosomal glucosylceramidase modulation. Potency, µM. AID 360. 48,000 tested, 1.1% active. P04062. purified enzyme, resorufin glucoside fluorescence (screen aimed at inhibitors), 20 min; in the data active = potency below about 15 µM; inconclusive = mostly about 16 µM to 33 µM;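 note: the screen sought inhibitors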
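Normal human glucocerebrosidase (0.2 nM final) was assayed with resorufin β-D-glucopyranoside (30 uM final) in 50mM citric acid/KH2PO4, 10mM sodium taurocholate, 0.01% tween-20, pH 5.9. Compounds were titrated; fluorescence (Ex 548, Em 600) read after 20 min at RT.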
A number is an active result; . = inactive; ? = inconclusive; / = no result given; [ ] = dose if it differs, or a comment. Unless noted, calls come from the whole dose curve; as a rule, active = well fitted curve in the direction sought with a large enough effect; inconclusive = small, poorly fitted or top-dose-only effect, or another doubt; inactive = no such curve, though single readings can be large; an effect the other way counts as inactive or inconclusive.

SMILES | ALOX15 inhib | Hsp90 Hop PPI | Tau fil binding | USP2a inh | Bst PK mod | GBA mod
Cc1ccc(C(=O)CSC2=NC(N)=C(C#N)C3(CCCCC3)C2C(N)=O)cc1 (stereo unspecified) | ? | .[11 µM] | 3.16µM | .[7.66 µM] | / | /
N#CC1=C(N)SC(N)=C(C#N)C1CCC1CCCCC1 | 15.8µM | . | . | . | . | .
Nc1cc(C(=O)c2cccs2)ccc1Cl | . | . | 16µM | . | / | /
CC1CCCC(NC(=O)c2ccc3c(=O)n(CC4CCCO4)c(=O)[nH]c3c2)C1C (stereo unspecified) | . | . | . | . | . | 1.6
CCCC(C(=O)NCc1ccco1)N(C(=O)CNS(=O)(=O)c1ccc(Cl)cc1)C1CCCC1 (stereo unspecified) | 25.1µM | . | . | . | . | /
CCOc1nc(OCC)nc(N2CCC(C)CC2)n1 | . | . | . | . | . | .
CCOC(=O)N1CCN(C(=O)CS(=O)(=O)c2cn(Cc3ccccc3C)c3ccccc23)CC1 | . | . | . | . | . | .
COC(=O)c1[nH]c2ccc(Cl)cc2c1NC(=O)CN1CCC(C(N)=O)CC1 | . | . | . | . | / | .
NC(=O)c1ccc(N2CCCCC2)c(N2C(=O)CCC2=O)c1 | . | . | . | . | / | /
O=C(Nc1ccc(-c2cn3ccsc3n2)cc1)C1CCCC1 | . | . | . | . | 2.4 | ?
COc1cccc(Cn2c(=O)c(-c3cn(C)c4ccccc34)nc3cncnc32)c1 | . | . | . | . | / | /
O=c1c2ccccc2nnn1CSc1nnc(COc2ccc(Cl)cc2)n1Cc1ccco1 | . | . | . | . | . | .
CCOC(=O)c1cccc(NC(=O)CSc2nc3ccccc3c(=O)n2CC)c1 | . | . | . | / | . | .
COC(=O)C1C(=O)C2=C(CC1C)NC(C)=C(C(=O)OC1CCCCC1)C2c1ccc(N(C)C)cc1 (stereo unspecified) | 15.8µM | ? | 25.1µM | . | . | .
N#C/C(=C\c1c(N2CCC(C(N)=O)CC2)nc2ccccn2c1=O)S(=O)(=O)c1ccccc1 | / | / | / | / | . | /
CCc1ccc(NC(=O)NCCN2CCc3ccccc3C2)cc1 | ? | . | 13µM | . | . | .
Cc1ccc(C(=O)CSc2n[nH]c(-c3ccco3)n2)cc1C | .[11.4 µM] | .[11 µM] | .[11.4 µM] | .[7.66 µM] | / | /
c1cncc(CNc2cc(-c3ccoc3)ncn2)c1 | 25µM | ? | . | . | / | /
CCOC(=O)c1ccc2c(c1)nc(SCC(=O)N1CCCCC1)n2CC | . | . | . | . | . | .
CC(=O)Nc1ccc(C(=O)Nc2ccc(S(=O)(=O)N3CCCC3)cc2)cc1 | . | . | . | . | / | /
Cc1ccc(C(=O)Cn2nnc(-c3ccccc3-n3cnnn3)n2)cc1 | . | ? | . | . | 4.67 | .
O=C(Nc1nc2ccccc2[nH]1)c1ccccc1F | . | . | . | . | 1.36 | /
Clc1ccc(Sc2oc(/C=N/n3cnnc3)cc2Br)cc1 | .[11.4 µM] | .[11 µM] | 5µM | .[7.66 µM] | / | /
COc1ccc(-c2coc3cc(O)ccc3c2=O)cc1 | . | . | 31.6µM | . | / | /
O=C(NC1=NCCS1)C1COc2ccccc2O1 (stereo unspecified) | . | . | . | . | 4.35 | .
SMILES | ALOX15 inhib | Hsp90 Hop PPI | Tau fil binding | USP2a inh | Bst PK mod | GBA mod
COc1ccc2nc3sc(C(=O)NCc4cccs4)c(N)c3cc2c1 | 20µM | . | ? | / | . | .
CCN1CCN(CCC(=O)Nc2ccccc2OC)CC1 | . | . | . | . | . | .
COC(=O)C1=C(C)NC(C)=C(C(=O)OCCN(C)Cc2ccccc2)[C@H]1c1cccc([N+](=O)[O-])c1 | . | . | 10µM | . | / | /
OCCN1CCN(c2nc(N3CCCCC3)nc(N3CCCCC3)n2)CC1 | .[11.4 µM] | .[11 µM] | 4µM | .[7.66 µM] | / | /
Brc1ccc(-c2cn3cccnc3n2)cc1 | . | . | . | . | 5.93 | .
Nc1nc(N2CCN(C/C=C/c3ccccc3)CC2)nc2ccccc12 | . | . | . | . | . | 8.42
O=C(Nc1nc(-c2ccc(Cl)s2)cs1)c1ccncc1 | . | . | 25.1µM | . | . | .
COc1cccc(-c2cc(C(=O)Nc3cccc(O)c3)no2)c1 | . | ? | . | . | 5.6 | 15
COc1ccccc1N1CCN(c2nc(-c3ccccc3)cc(C(F)(F)F)n2)CC1 | . | . | . | . | . | .
COc1cc(-c2nc(-c3ccccn3)no2)cc(OC)c1OC | .[11.4 µM] | .[11 µM] | .[11.4 µM] | .[7.66 µM] | / | /
O=C1C(Cl)=C(N2CCCCC2)C(=O)N1c1ccccc1Cl | ? | ? | . | . | / | /
COc1cc(OC)cc(C(=O)NCC2CCCO2)c1 (stereo unspecified) | . | / | / | / | / | /
Clc1ccc2c(c1)N=C(N1CCNCC1)c1ccccc1N2 | . | . | 39.8µM | / | / | /
Cc1cc(NC(=O)c2cnn3c(C(F)(F)F)cc(-c4ccccc4)nc23)no1 | . | . | 3.16µM | . | . | .
Cc1cccc(NC(=O)c2cnc3sccn3c2=O)n1 | . | . | . | / | / | /
O=C(NCCN1CCc2ccccc2C1)Nc1ccc(F)cc1 | . | .[2.3 µM] | . | / | / | /
CC(C)c1cccc2nc3c(c([Si](C)(C)C(C)(C)C)c12)Cn1c-3cccc1=O | / | . | ? | / | / | /
Cc1ccc(-c2nc3ccccc3c(=O)n2CCN2CCOCC2)cc1 | . | . | . | . | . | .
CCN(Cc1nc2cc(OC)c(OC)cc2c(=O)[nH]1)C(=O)c1ccc(S(=O)(=O)N(C)C)cc1 | . | . | . | . | . | .
CN(C)S(=O)(=O)c1ccc(C(=O)Nc2nnc(Cc3ccccc3)s2)cc1 | . | . | . | . | . | .
COc1ccc(C2C(C#N)=C(SC)NC3=C2C(=O)CC(C)(C)C3)cc1 (stereo unspecified) | / | / | / | / | . | /
Nc1nnc(CCC2CCCCC2)s1 | . | . | . | . | . | .
Cc1nnc2c(-c3ccccc3)nc3ccccc3n12 | . | . | . | . | / | /
Cc1ccccc1N1C(=O)C(Cl)=C(N2CCCCCC2)C1=O | 10µM | ? | 13µM | . | / | /
c1csc(CNc2ccnc(-c3ccoc3)n2)c1 | 20µM | ? | . | . | / | /
SMILES | ALOX15 inhib | Hsp90 Hop PPI | Tau fil binding | USP2a inh | Bst PK mod | GBA mod
CO[C@@H]1/C=C\O[C@]2(C)Oc3c(C)c(O)c4c(O)c(cc(O)c4c3C2=O)NC(=O)/C(C)=C\C=C/[C@H](C)[C@@H](O)[C@H](C)[C@H](O)[C@H](C)[C@H](OC(C)=O)[C@@H]1C | .[11.4 µM] | .[11 µM] | .[11.4 µM] | / | / | /
O=C1C(Cl)=C(N2CCCCC2)C(=O)N1c1ccccc1 | 16µM | ? | . | . | / | /
COc1ccc(N2CCN(Cc3cc(=O)oc4c3ccc3ccccc34)CC2)cc1 | . | . | . | . | . | 3.3
Cn1c(NCc2ccco2)nc2ccccc21 | . | . | 16µM | . | . | .
O=P(O)(O)c1ccccc1OCCOCCOc1ccccc1P(=O)(O)O | . | . | . | . | . | .
COc1ccc(Nc2nc(N3CCCC3)nc3ccccc23)c(OC)c1 | . | . | . | . | . | 3.4
Cc1ccc2cc(C)c3nnc(SCC(=O)NCc4ccco4)n3c2c1 | . | . | . | . | ? | .
COc1cc2ccc(=O)oc2c(OC)c1OC | . | / | / | . | / | /
COC(=O)c1c(-c2cccs2)csc1NC(=O)c1cccnc1 | . | ? | . | . | 7.7 | .
N#C/C(=C\c1c[nH]c2ccccc12)C(=O)c1ccc(O)c(O)c1 | 0.251µM | ? | . | ? | / | /
COc1ccc(-c2nc3cnc(N4CCNCC4)nc3n(Cc3cccc(OC)c3)c2=O)cc1 | . | ? | . | . | / | /
CN(C)c1ccc(/C=c2\sc3n(c2=O)CCCN=3)cc1 | . | . | . | . | 2.67 | .
Cc1ccc(Nc2nc(N3CCOCC3)c3ccccc3n2)cc1 | ? | . | ? | . | / | /
